# beta cell repl – inducers of MIN6 beta-cell proliferation, primary screen, ATP luminescence, uHTS. MIN6 cells proliferation, ATPlite luminescence, 48 h; cells starved in 0.2% serum; 100% = growth in 10% serum. proliferation, % at 10 µM. 0.29% of 330,000 active. AID 2380, 2010;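 active = compounds whose signal lies at least 3.5 SD above the mean of all wells on their plate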;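 also: 0% = DMSO-treated cells in low-serum medium and 100% = 10% serum control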
# V-ATPase pHluor – regulators of yeast V-ATPase proton pumping, primary screen, pHLuorin cytosolic pH fluorescence | S. cerevisiae | AID 504577, 2011 | response, % at 10 µM | 0.37% of 350,000 active; in the data active = response mostly above about 7.3%, no sharp cut-off; inactive = mostly below about 5.4%; also: actives read high
# HTR5A inv ctr – HTR5A inverse agonists in luminescence cell assay, primary screen, counter-screen for OPRM1-OPRD1 heterodimer inverse agonist project, full-deck HTS; 0.083% of 340,000 active; inhibition, % at 9.3 µM; HTR5A cell line, inverse agonism; AID 504634, 2011; 5-hydroxytryptamine receptor 5A (Homo sapiens), P47898; in the data active = inhibition mostly above about 23%, no sharp cut-off; inactive = mostly below about 18%;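 also: 0% = cells with DMSO and 100% = no-cell wells with DMSO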
# Target sequence (P47898 whole entry, looked up): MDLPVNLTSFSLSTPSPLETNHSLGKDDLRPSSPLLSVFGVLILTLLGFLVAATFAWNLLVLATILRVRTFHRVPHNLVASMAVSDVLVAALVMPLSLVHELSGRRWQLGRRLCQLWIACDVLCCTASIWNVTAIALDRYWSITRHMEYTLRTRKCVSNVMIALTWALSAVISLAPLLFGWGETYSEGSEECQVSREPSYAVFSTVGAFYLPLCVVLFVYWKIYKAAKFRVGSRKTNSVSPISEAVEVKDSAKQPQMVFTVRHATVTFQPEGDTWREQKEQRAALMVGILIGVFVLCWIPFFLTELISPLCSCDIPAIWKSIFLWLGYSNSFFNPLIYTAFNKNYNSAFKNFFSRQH
# MOR-DOR inv ag – inverse agonists of MOR-DOR heterodimerization, primary screen, cell-based, luminescence. Mu-type opioid receptor (Homo sapiens) + Delta-type opioid receptor (Homo sapiens), …. cell-based MOR-DOR heterodimer luminescence, inverse agonism. inhibition, % at 9.3 µM. 0.21% of 340,000 active. AID 504357, 2011; in the data active = inhibition above about 22%, passing the limit was not always enough;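 also: 0% = cells with DMSO and 100% = wells without cells with DMSO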
# MOR-DOR ag – agonists of OPRM1-OPRD1 heterodimerization, primary screen, cell-based, luminescence; AID 504326, 2011; 0.3% of 340,000 active; cells; activation, % at 9.3 µM; Mu-type opioid receptor (Homo sapiens) + Delta-type opioid receptor (Homo sapiens), …; in the data active = activation above about 18%;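 also: 0% = vehicle-treated cells and 100% = reference agonist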
# HTR5A ag ctr – HTR5A agonists in luminescence cell assay, primary screen, counter-screen for OPRM1-OPRD1 heterodimer agonist project, full-deck HTS; 5-hydroxytryptamine receptor 5A (Homo sapiens), P47898; cell-based; activation, % at 9.3 µM; 0.61% of 340,000 active; in the data active = activation mostly above about 9.5%, no sharp cut-off; inactive = mostly below about 7.6%;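 also: 0% = cells with vehicle only and 100% = reference agonist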
# MOR-DOR inv conf – inverse agonists of MOR-DOR heterodimerization, confirmation, cell-based, luminescence. inhibition, % at 9.3 µM. cells expressing OPRM1/OPRD1 heterodimer. AID 504900, 2011. shares compounds with MOR-DOR inv ag. 20% of 580 active; in the data active = inhibition above about 32%;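 also: 0% = cells with DMSO and 100% = wells lacking cells with DMSO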
# HTR5A inv count – HTR5A inverse agonists, counter-screen for OPRM1-OPRD1 inverse agonist project, cell-based, luminescence | 580 tested, under 10 active | HTR5A-expressing cells, inverse agonism | shares compounds with MOR-DOR inv ag | inhibition, % at 9.3 µM; call rule not given here;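 also: 0% = cells with DMSO and 100% = no-cell wells with DMSO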
# The depositor's hits bear a star; i = inactive; . = no result given. Most compounds without a hit are left out; they make up all but 1.7% or so of the library.
SMILES,beta cell repl,V-ATPase pHluor,HTR5A inv ctr,MOR-DOR inv ag,MOR-DOR ag,HTR5A ag ctr,MOR-DOR inv conf,HTR5A inv count
CC(C)C[C@H]1CN=C(Nc2ccccc2)N1CCc1cccc(F)c1,-4,-5,-9,-1,0,4,.,.
CC1(C)CN(c2ccccc2)N(C(=O)c2ccc(C#N)cc2)C1=O,-2,2,-4,51*,-10,-2,25,-7
COc1ccc(S(=O)(=O)N(C)C)cc1NC(=O)CCNC(=O)c1ccccc1OC,-3,-1,0,8,-2,0,.,.
C/C(=N\NC(=O)COc1ccc(C(C)(C)C)cc1)c1ccc(OC(F)F)cc1,0,1,-3,-16,2,-2,.,.
CC1(C)CN(c2ccccc2)N(C(=O)c2ccc(F)cc2)C1=O,-3,-1,-9,46*,-9,3,-10,-136
CC(=O)c1cccc2c(O)c(C3=Nc4ccccc4C3=O)[nH]c12,-5,7,14,36*,-7,2,-428,-11
O=C1Nc2ccccc2C1=Nc1ccccc1-c1ccccc1,.,-1,28,62*,-14,-7,-219,-20
O=C1C(NS(=O)(=O)c2cccs2)=C(N2CCOCC2)C(=O)c2ccccc21,-3,-1,39,41*,-8,-1,6,7
CCOc1ccc(S(=O)(=O)NCCCl)cc1,-2,2,7,-2,0,-3,.,.
S=C(Nc1ccccc1)Nc1nccs1,-2,-1,-8,33*,-7,2,5,2
Cc1c(Cl)cccc1NC(=S)NNc1ncc(C(F)(F)F)cc1Cl,-6,0,41,43*,-8,-8,25,28
Nc1c(Cl)ncnc1N/N=C/c1ccc2ccccc2n1,.,4,6,32*,-6,-2,16,8
Cc1ccc(S(=O)(=O)N(C)C[C@@H]2OCc3cn(nn3)CCCC(=O)N([C@@H](C)CO)C[C@H]2C)cc1,.,0,.,.,.,.,.,.
CC1(c2ccccc2Cl)NC(=O)N(CC(=O)Nc2ccc3c(c2)OCO3)C1=O (stereo not drawn),-4,-3,2,13,-3,2,.,.
C[C@H](NC(=O)COc1ccccc1)C(=O)OCC(=O)c1cc2ccccc2o1,.,7,33*,80*,-15,-8,-154,12
Brc1ccc(NCc2cccc3ccccc23)nc1,-1,-5,22,-16,3,-2,.,.
O=S(=O)(N/N=C\c1ccccc1O)c1ccc(Cl)cc1,-6,1,-9,8,-2,3,.,.
O=C(COC(=O)c1ccccc1F)c1ccc(-n2nncc2-c2ccco2)cc1,-3,4,23,33*,-6,1,7,-7
COc1ccc2c(c1)C(=O)C(=O)N2,0,3,31*,63*,-12,-9,-45,-108
Cc1ccc2c(c1)C(=O)C(=O)N2CC(=O)Nc1ccc(N2CCOCC2)cc1,-3,4,8,32*,-6,-3,37*,2
CCOc1ccc2nc(-c3cc(NC(C)=O)ccc3O)sc2c1,-2,-6,7,27*,-4,1,-13,-11
O=C(CN1C(=O)C(=O)c2ccccc21)NCCc1ccccc1,-4,-1,25,56*,-11,-9,9,11
Cc1cccc(C)c1NC(=S)NNc1ncc(C(F)(F)F)cc1Cl,-2,0,17,32*,-5,-3,-49,-11
O=C(N/N=C/c1[nH]c2ccccc2c1Cl)c1cccc(Br)c1,-1,0,.,.,.,.,.,.
